The source of these data is PubChem BioAssay (Tox21).

Records with an inconclusive call do not appear. A call without a number means that no potency is given here. Activity calls are given as the source filed them. Calls come from the whole dose curve.

5-hydroxytryptamine receptor 2A (Homo sapiens), sequence (P28223 whole entry, looked up): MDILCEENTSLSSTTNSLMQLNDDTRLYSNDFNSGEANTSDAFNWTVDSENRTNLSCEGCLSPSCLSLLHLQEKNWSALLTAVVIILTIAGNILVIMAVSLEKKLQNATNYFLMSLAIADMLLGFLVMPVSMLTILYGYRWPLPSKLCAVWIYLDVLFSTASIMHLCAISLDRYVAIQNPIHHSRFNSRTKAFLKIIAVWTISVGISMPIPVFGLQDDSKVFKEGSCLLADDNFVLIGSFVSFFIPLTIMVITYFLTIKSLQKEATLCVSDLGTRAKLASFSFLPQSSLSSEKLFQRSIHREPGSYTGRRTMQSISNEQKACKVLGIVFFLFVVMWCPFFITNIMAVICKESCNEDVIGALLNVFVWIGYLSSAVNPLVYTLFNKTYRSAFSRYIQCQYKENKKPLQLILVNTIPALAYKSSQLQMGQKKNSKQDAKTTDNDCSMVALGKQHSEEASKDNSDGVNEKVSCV

The first test deals with 5-hydroxytryptamine receptor 2A (Homo sapiens) (UniProt P28223). Description: 5-hydroxytryptamine receptor 2A (HTR2A) small molecule antagonists, cell-based qHTS assay (AID 1963586). Note: nearly all actives have a fitted effect of over 45% in size. Conditions: HTR2A-CHO cells, DOI-induced calcium flux, fluorescence; series mostly up to 61.5 µM. Put shortly:
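Antagonist-mode intracellular calcium assay: DOI (4 nM) added after 5 min compound pre-incubation at room temperature to dye-loaded HTR2A-CHO cells. Fluorescence followed for 3 min, sampled every second.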
On the technique in general: In qHTS, concentration-response curves come from the screen itself.
Take `O=C(CCl)CCl`: the Potency result is “inactive”.

In the case of `CCCCN=C=O`, the Potency result was “inactive”.

For `COc1nc(NC(C)C)nc(NC(C)C)n1`, the Potency entry is “inactive”.

Regarding `CCOc1cc(C=O)ccc1O`, the Potency entry was “inactive”.

For `Cl/C=C\CCl`, the Potency entry is “inactive”.

As for `C=CC(=O)NC(C)(C)CC(C)=O`, the Potency result was “inactive”.

For the molecule `Cc1ccc(N)cc1C`, the Potency result was “inactive”.

For the molecule `CC(C)(Cl)Cl`, the Potency entry was “inactive”.

On to `CCOS(C)(=O)=O`, for which the Potency entry is “inactive”.

Take `O=C([O-])c1ccccn1.O=C([O-])c1ccccn1.O=C([O-])c1ccccn1.[Cr+3]`: the Potency result is “inactive”.

For `BrCCc1ccccc1`, the Potency entry is “inactive”.

As to `COCC(=O)N(c1c(C)cccc1C)[C@H](C)C(=O)OC`, the Potency entry was “inactive”.

Take `CN(C)C(=O)C(c1ccccc1)c1ccccc1`: the Potency entry was “inactive”.

As for `CN(CCCC(=O)c1cccnc1)N=O`, the Potency result is “inactive”.

On to `COC(=O)[C@@H](N)CCCN/C(N)=N/[N+](=O)[O-]`, for which the Potency entry is “inactive”.

Take `CC[N+](=O)[O-]`: the Potency entry was “inactive”.

On to `CCCCCCC1CCOC1=O` (configuration not stated), for which the Potency result was “inactive”.

Turning to `O=[N+]([O-])c1ccccc1O`, the Potency result is “inactive”.

For a further test the target is unchanged. Description: 5-hydroxytryptamine receptor 2A (HTR2A) small molecule agonists, cell-based qHTS assay (AID 1963587). Note: nearly all actives have a fitted effect of over 30% in size. Conditions: HTR2A-CHO cells, calcium flux fluorescence, agonist mode; series mostly up to 76.8 µM. In short, it runs like this: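 HTR2A-CHO cells, plated 18 h at 37 C/5% CO2, dye-loaded 1 h at 37 C; compounds in DMSO added by pin tool (agonist mode). Intracellular calcium flux read as kinetic fluorescence on FDSS over 2 min at 1 s intervals.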
Take `ClC(Cl)=C(c1ccc(Cl)cc1)c1ccc(Cl)cc1`: the Potency entry was “inactive”.

Turning to `ClCCN1CCOCC1`, the Potency entry is “inactive”.

As for `C1CCC2CCCCC2C1` (configuration not stated), the Potency entry was “inactive”.

Take `CC12CC1(C)C(=O)N(c1cc(Cl)cc(Cl)c1)C2=O` (configuration not stated): the Potency entry was “inactive”.

For the molecule `ClCc1cccnc1`, the Potency entry was “inactive”.

For `CNC(=O)O/N=C/C(C)(C)S(C)=O` (configuration not stated), the Potency entry is “inactive”.

Turning to `CN(C)C(=O)Nc1ccc(Cl)cc1`, the Potency result is “inactive”.

Turning to `Cc1ccccc1CCl`, the Potency result was “inactive”.

Turning to `CCOP(=S)(OCC)SCSc1cc(Cl)ccc1Cl`, the Potency result was “inactive”.

Consider `Nc1c(Br)cc([N+](=O)[O-])cc1[N+](=O)[O-]`, for which the Potency result was “inactive”.

`COC[C@@H](NC(C)=O)C(=O)NCc1ccccc1`: the Potency entry was “inactive”.

In the case of `COc1cc(OC)nc(NC(=O)NS(=O)(=O)c2ncccc2C(=O)N(C)C)n1`, the Potency entry was “inactive”.

On to `OCC(Br)CBr` (configuration not stated), for which the Potency result was “inactive”.

Turning to `c1ccc(C2CO2)cc1` (configuration not stated), the Potency entry was “inactive”.

For `CCN(C)N=O`, the Potency entry was “inactive”.

Regarding `C=CC(=O)OCCO`, the Potency entry is “inactive”.

Take `CCOP(OCC)OCC`: the Potency result was “inactive”.

For the molecule `CC(=O)C1CCOC1=O` (configuration not stated), the Potency entry is “inactive”.

As for `C#CCOC(=O)/C=C(C)/C=C/CC(C)CCCC(C)C` (configuration not stated), the Potency entry was “inactive”.

`CCN(CC)C1CCCCC1`: the Potency entry is “inactive”.

For the molecule `CCCCC(CC)COC(=O)c1ccc(C(=O)OCC(CC)CCCC)c(C(=O)OCC(CC)CCCC)c1` (configuration not stated), the Potency result was “inactive”.

`O=C(CCl)CCl`: the Potency entry is “inactive”.

With `CCCCN=C=O`, the Potency entry was “inactive”.

On to `COc1nc(NC(C)C)nc(NC(C)C)n1`, for which the Potency entry is “inactive”.

In the case of `CCOc1cc(C=O)ccc1O`, the Potency result is “inactive”.

With `Cl/C=C\CCl`, the Potency entry is “inactive”.

In the case of `C=CC(=O)NC(C)(C)CC(C)=O`, the Potency result was “inactive”.

As for `Cc1ccc(N)cc1C`, the Potency entry is “inactive”.

Take `CC(C)(Cl)Cl`: the Potency result was “inactive”.

On to `CCOS(C)(=O)=O`, for which the Potency entry was “inactive”.

As for `O=C([O-])c1ccccn1.O=C([O-])c1ccccn1.O=C([O-])c1ccccn1.[Cr+3]`, the Potency entry is “inactive”.

For the molecule `BrCCc1ccccc1`, the Potency entry is “inactive”.

`COCC(=O)N(c1c(C)cccc1C)[C@H](C)C(=O)OC`: the Potency entry was “inactive”.

With `CN(C)C(=O)C(c1ccccc1)c1ccccc1`, the Potency result is “inactive”.

Consider `CN(CCCC(=O)c1cccnc1)N=O`, for which the Potency entry was “inactive”.

Turning to `COC(=O)[C@@H](N)CCCN/C(N)=N/[N+](=O)[O-]`, the Potency result was “inactive”.

Take `CC[N+](=O)[O-]`: the Potency result is “inactive”.

In the case of `CCCCCCC1CCOC1=O` (configuration not stated), the Potency result was “inactive”.

As to `O=[N+]([O-])c1ccccc1O`, the Potency entry is “inactive”.
